CCHF vOTU inh-1 – blocks the CCHF virus ovarian tumor domain protease; inhibition, % at 11.5 µM; 0.55% of 370,000 active; CCHFV vOTU protease, Pep-AMC fluorescence
PriA SSB inh – K. pneumoniae PriA-SSBct interaction inhibition. AlphaScreen SSBct-PriA binding, biotinylated peptide. inhibition, % at 33 µM. 0.6% of 430,000 active. AID 1272365; in the data active = inhibition mostly above about 37%, no sharp cut-off; inactive = mostly below about 20%
Sa RN4220 lethal – S. aureus RN4220 growth inhibition; OD600, 16 h; inhibition, % (test concentration not listed); 0.33% of 330,000 active; AID 1259311; in the data active = inhibition above about 85%
Mtb hypoxia inh – reduces hypoxia-regulated biosensor signal in M. tuberculosis. fluorescence inhibition, % (test concentration not listed). AID 1159583. 0.1% of 300,000 active. M. tuberculosis hypoxia-regulated fluorescent reporter, fluorescence; in the data active = fluorescence inhibition mostly above about 23%, no sharp cut-off; inactive = mostly below about 17%
Sa ugtP lethal – growth inhibition of S. aureus ugtP deletion strain; S. aureus RN4220 ugtP deletion, OD600 growth, 16 h; growth inhibition, % (no concentration beside the values); 0.54% of 330,000 active; in the data active = growth inhibition above about 68%
CCHF vOTU inh-2 – CCHFV vOTU protease inhibition, confirmation | shares compounds with CCHF vOTU inh-1 | Recombinant CCHFV vOTU, Pep-AMC fluorescence | inhibition, % at 11.5 µM | 17% of 1,900 active
Numbers stand for hits; . = inactive; / = no result shown; ! = not active in a repeat. Hits are enriched below; roughly 1.4% of the tested compounds scored in any of these assays. Cut-off read from the data, not from the text of the source, unless noted: active = inhibition above about 30%; inactive = the rest.

SMILES	CCHF vOTU inh-1	PriA SSB inh	Sa RN4220 lethal	Mtb hypoxia inh	Sa ugtP lethal	CCHF vOTU inh-2
Cc1ccccc1-c1nc(C#N)c(N2CCN(C)CC2)o1	/	.	/	/	/	/
COc1ccc(OCC(=O)NNC(=O)C(=O)Nc2cc(OC)ccc2OC)cc1	35	.	.	.	.	.
Cc1ccc2c(c1)C(=O)C(=O)N2c1ccc(C(F)(F)F)cc1	30	.	.	.	.	.
Cc1ccccc1N=C1c2ccccc2C(=O)C1[N+](=O)[O-] (centres undefined)	34	.	.	.	.	.
O=C(NCc1cccs1)C(=O)NC[C@H](O)c1ccoc1	/	.	/	/	/	/
O=C(Nc1c(-c2ccc3c(c2)OCO3)[nH][nH]c1=O)c1cccc(C(F)(F)F)c1	34	/	/	/	/	.
COCc1cc(CN2CCCC2)c(O)c2ncccc12	.	.	.	.	.	/
Cn1cc(/C=C/c2cc[n+](C)cc2)c2cc(F)ccc21	/	.	.	.	.	/
COC(=O)c1ccc(C2C(C(=O)c3cc4ccccc4o3)=C(O)C(=O)N2c2cc(C)on2)cc1 (centres undefined)	.	.	/	/	/	/
O=C(NCc1nnc(SCc2ccc(F)cc2)n1-c1ccc(F)cc1)C12CC3CC(CC(C3)C1)C2	34	.	.	.	.	.
CCN(CC)S(=O)(=O)c1cccc(C(=O)Nc2nnc(C)s2)c1	31	.	.	.	.	.
O=c1cc(O)nc(-c2ccccn2)[nH]1	/	.	/	/	/	/
COc1cccc(Nc2nc(N3CCC(Cc4ccccc4)CC3)nc3c2cnn3C)c1	/	.	/	/	/	/
CCC(=O)Nc1ccc(C(=O)Cn2ncc(Cl)c(Cl)c2=O)cc1	.	.	/	/	/	/
CCN1/C(=C/c2ccc3cc(C)ccc3[n+]2CC)Sc2ccccc21	31	.	100	/	100	.
COc1cccc(-c2cc(C(F)(F)F)nc(-n3cc(C)cn3)n2)c1	35	.	.	.	.	.
CN1CC[C@@]2(C)c3cc(O)ccc3N(C)[C@@H]12	40!	.	/	/	/	.
C=CCc1ccc(OCCCNCc2ccccc2)c(OC)c1	31	.	.	.	.	.
c1ccc(C[n+]2csc3ccccc32)cc1	.	.	.	.	.	/
O=C(NC1CCCC1)c1ccc(CS(=O)Cc2ccccc2Cl)o1 (centres undefined)	34	.	.	.	.	.
CN(C(=O)CN(Cc1ccc(Cl)cc1)S(=O)(=O)c1cccnc1)c1ccccc1	/	.	/	/	/	/
COc1cccc(OCC(O)CN2CCC(CN3C(=O)c4cccc5cccc(c45)C3=O)CC2)c1 (centres undefined)	.	.	.	.	.	/
CCCCCCCCCCCCN1C(CC(=O)OC)c2cc(F)ccc2S1(=O)=O (centres undefined)	/	/	.	.	.	/
CC(C)(C)OC(=O)N1CCCC(C(=O)Nc2cccc(C(=O)NCCCc3ccccc3)c2)C1 (centres undefined)	31	.	/	/	/	.
N#Cc1c(-c2ccccc2)nc(SCC(=O)Nc2ccccc2)[nH]c1=O	.	.	.	.	.	/
SMILES	CCHF vOTU inh-1	PriA SSB inh	Sa RN4220 lethal	Mtb hypoxia inh	Sa ugtP lethal	CCHF vOTU inh-2
O=C(CSc1ccc(Br)c2cccc(Cl)c12)Nc1ccc(S(=O)(=O)Nc2nccs2)cc1	36	.	.	.	.	.
COCCNC(=O)CC(=O)NN=Cc1ccc(C(=O)OC)cc1	/	.	.	.	.	/
Cc1ccc(F)c(S(=O)(=O)NC(=O)C2(C)CCN2C(=O)C2(c3ccc(Cl)cc3)CC2)c1 (centres undefined)	30.3	/	/	/	/	.
O=C(COC(=O)c1cc2ccccc2cc1O)Nc1ccccc1F	31	.	.	.	.	.
CCOC(=O)c1c2c3c(cccc3n(C)c1=O)C(=O)c1ccccc1-2	.	.	/	/	/	/
O=C(COc1ccc2ccccc2c1)Nc1cccc(C(=O)Nc2ccccc2C(=O)O)c1	34	.	.	.	.	.
Cc1c(C)n2c3c(=O)[nH]c(=O)n(C)c3nc2n1CCC(c1ccccc1)c1ccccc1	/	.	/	/	/	/
Cc1ccc(F)cc1NC(=O)CSc1ncc(-c2cccc(Br)c2)o1	/	.	/	/	/	/
C/C(=N\NC(=O)c1cc(O)ccc1O)c1cccc(NC(=O)c2cccc(Cl)c2)c1	32	/	/	/	/	.
C(=N\Nc1nc(-c2ccccc2)cs1)/c1ccco1	31	/	/	/	/	.
Cc1cc(Cl)ccc1Nc1nc(Nc2ccc(F)cc2)nc2nccnc12	/	.	/	/	/	/
CC(C)=CCC[C@H](C)CC1Cc2[nH]c(=S)[nH]c(=O)c2C(c2ccc(Cl)cc2)O1 (some centres undefined)	30.1	/	/	/	/	.
COc1ccc(-c2c(C)nn3c(-n4cnc5ccccc54)cc(C)nc23)cc1OC	/	.	/	/	/	/
O=C(CSC1=Nc2cccnc2Nc2ccccc21)Nc1ccc(OC(F)(F)F)cc1	/	.	/	/	/	/
CCN(C(=O)c1oc2cc(C)c(C)cc2c1C)c1ccccc1	/	.	/	/	/	/
NC(=NOC(=O)CCN1C(=O)c2ccccc2C1=O)c1ccccn1	/	.	/	/	/	/
COc1cc2ccccc2cc1C(=O)N(CCN(C)C)c1nc2c(F)cc(F)cc2s1	.	.	.	.	.	/
CCC(NC(=O)Nc1ccc(O)cc1)(C(F)(F)F)C(F)(F)F	63	.	.	/	.	.
CCS(=O)(=O)c1ccc2oc(Nc3ccc(C(C)(C)C)cc3)nc2c1	30	.	.	.	.	.
CC1(C)Cc2c(c(-c3ccccc3)[nH]c(=O)c2C#N)CS1	.	.	.	.	.	/
CSC(=S)NN=Cc1c[nH]c2ccccc12	/	.	.	.	.	/
CCCCOCCCNC(=O)C[C@H]1C[C@@]2(C(=O)OC)C(=C[C@H](C(C)C)O[C@@H]2C2CC2)N(Cc2ccco2)C1=O	.	/	/	/	/	/
CCOc1ccc(NC(=O)N(CCN2CCOCC2)Cc2ccc3c(c2)CCCN3CC)cc1	41	.	.	.	.	.
CC(/C=C1\SC(=S)N(c2ccc(C(=O)O)cc2)C1=O)=C\c1ccccc1	30	.	/	/	/	.
COc1cccc(CNC(=O)c2csc(Nc3ccccc3)n2)c1	/	.	/	/	/	/
SMILES	CCHF vOTU inh-1	PriA SSB inh	Sa RN4220 lethal	Mtb hypoxia inh	Sa ugtP lethal	CCHF vOTU inh-2
CN(C)S(=O)(=O)N1C2CCC1CC(S(=O)(=O)c1ccccc1)C2 (centres undefined)	/	.	/	/	/	/
CCC1(CC)NC(=O)N(CC(=O)OC(C)C(=O)Nc2cc([N+](=O)[O-])ccc2OC)C1=O (centres undefined)	30.5	.	.	.	.	.
Cc1ccc(NC(=O)Cc2ccc(Cl)c(Cl)c2)cc1S(=O)(=O)N(C)C	30	.	.	.	.	.
N#C/C(=N\Nc1ccc(Cl)cc1)C(N)=S	.	/	/	/	/	/
Cc1c(CCOC(=O)C23CC4CC(CC(C4)C2)C3)sc[n+]1Cc1ccccc1	.	.	.	.	.	/
COc1ccc(C(=O)NC(=S)NNC(=O)c2cnccn2)cc1	.	.	.	.	.	/
CCC(C)Sc1cc(-c2nc3cc(C)ccn3c2NC2CCCCC2)ccc1OC (centres undefined)	.	.	.	.	.	/
CN(C)c1cc(Cl)c2nonc2c1N	70.8	.	.	.	.	.
COc1ccc(/C=N/Nc2nnc(C)n2N)cc1OC(C)=O	93.0	/	/	/	/	.
CN(C)c1ccc(/C=C(/C#N)C(=O)NCc2ccccc2)o1	32	.	.	.	.	.
